Assay in all cases: NCI-60 one-dose screen, 48 h (100 = growth as untreated, 0 = no growth, -100 = all killed)
Details in all cases: 10 µM unless noted

Experiment [1] concerns HCT-15 colon.
Experiment [2] has as its system HT29 colon.
Experiment [3] has as its system SNB-75 CNS.
Experiment [4] deals with SNB-19 CNS.
In experiment [5] the test system is U251 CNS.
Experiment [6] has as its system PC-3 prostate.
For experiment [7], the system named is SK-MEL-5 melanoma.
Experiment [8] has as its system UACC-62 melanoma.
The subject of experiment [9] is LOX IMVI melanoma.
Experiment [10] deals with SK-MEL-28 melanoma.

About 83,000 compounds went through this panel and 20% of them were active in at least one assay; those are over-represented in the sample as a whole.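 Cell lines were cultured in 96-well plates, exposed to a single compound concentration, and assessed for percent growth 48 hours later.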 Unmarked numbers belong to inactive results. Active and inactive are the calls of the source. Rule for the calls: active = growth percent below 10; inactive = the rest.

This passage reports growth results from PubChem BioAssay (NCI).

Turning to `Nc1ccc(-c2ccc3ncnc(N4CCc5cc(F)c(Cl)cc54)c3c2)cn1`, the growth in [1] is 24.8%; in experiment [2], 25.9%; in experiment [3], -4.49% (active); in experiment [4], 39.3%; in experiment [5], 43.8%; in experiment [6], 19%. Besides, the growth is 16.6% in experiment [7], 15% in experiment [8], 18.7% in experiment [9] and 41.4% in experiment [10].
With `O=C(Cn1c(-c2ccccc2)nc2ccccc21)N=Nc1c(O)[nH]c2ccc(Cl)cc12`, the growth is 7.61% (active) in experiment [1]; 2.44% (active) in experiment [2]; -49.5% (active) in [3]; -4.56% (active) in [4]; 13.4% in experiment [5]; 21.7% in experiment [6]. For the same compound, the growth in experiment [7] was 10.7%; in [8] it was -2.77% (active); in [9], 8.05% (active); in experiment [10] it was -51% (active).
With `Cn1cc(-c2cc(N)n3nc(-c4c[nH]c5ccccc45)cc3n2)c2cc(Cl)ccc21`, the growth is -77.3% (active) in experiment [1]; -51.4% (active) in [2]; -14.7% (active) in experiment [3]; -91.1% (active) in experiment [4]; -94.7% (active) in experiment [5]; -27.2% (active) in experiment [6]. Further, the growth is -97.6% (active) in experiment [7], -76.9% (active) in experiment [8], -82.5% (active) in experiment [9] and -90.2% (active) in [10].
On to `O=C1c2cccc3c(N4CCN(Cc5ccccc5)CC4)ccc(c23)C(=O)N1c1cccc(-c2nn(-c3ccccc3)cc2-c2nc3ccccc3s2)c1`, for which the growth is 110% in [1]; 115% in [2]; 84.3% in [3]; 103% in experiment [4]; 106% in experiment [5]; 88.1% in [6]. Besides, the growth in experiment [7] is 102%; in [8] it was 94.6%; in experiment [9], 97.9%; in experiment [10] it was 106%.
For the compound `CN1CCc2c(sc3ncnc(N/N=C/c4cccc(Cl)c4Cl)c23)C1`, the growth is -14.5% (active) in experiment [1]; -12.7% (active) in experiment [2]; 76.3% in experiment [3]; 4.21% (active) in experiment [4]; -96.3% (active) in experiment [5]; 96% in experiment [6]. Besides, the growth was 80.7% in experiment [7], 92.5% in experiment [8], -82.5% (active) in experiment [9] and 103% in experiment [10].
`COc1ccc(-c2nc3ccccc3n2CC(=O)N=Nc2c(O)[nH]c3ccc(OC)cc23)cc1`: the growth in experiment [1] was 43.7%; in experiment [2], 0.298% (active); in experiment [3], 73%; in experiment [4], 95.1%; in experiment [5], 96.6%; in [6], 64.8%. Also, the growth in [7] was 22.9%; in [8], 81.6%; in [9], 56.8%; in [10], 81.2%.
Take `O=C(NN1C(=O)/C(=C/C=C/c2ccc([N+](=O)[O-])o2)SC1=S)c1ccc(O)cc1`: the growth was -73% (active) in experiment [1]; -67.7% (active) in [2]; -65.1% (active) in [3]; -100% (active) in experiment [4]; -91.4% (active) in experiment [5]; -67.2% (active) in [6]. In addition, the growth was -100% (active) in [7], -99.3% (active) in experiment [8], -84.8% (active) in experiment [9] and -100% (active) in experiment [10].
As to `COc1ccc(N=Nc2c(N)nn3c(-c4ccc(F)cc4)ccnc23)cc1`, the growth is 54% in experiment [1]; 58.6% in experiment [2]; 110% in experiment [3]; 97.1% in [4]; 69.8% in experiment [5]; 82.2% in experiment [6]. For the same compound, the growth in experiment [7] was 91.1%; in experiment [8], 71.3%; in experiment [9] it was 86.8%; in experiment [10] it was 63.1%.
As for `CC(C)C[C@H](NC(=O)[C@@H]1CCCCCCCCCCC(=O)N[C@@H](CC(=O)N2CCC[C@@H]2C2CCCC2)C(=O)N1)B(O)O`, the growth in experiment [1] is -36.7% (active); in [2] it was -18% (active); in experiment [3], -77% (active); in [4] it was 6.18% (active); in [5] it was -50.7% (active); in [6] it was 8.18% (active). Besides, the growth is -92% (active) in [7], -86.8% (active) in experiment [8], -93.3% (active) in [9] and -5.72% (active) in experiment [10].
For `COc1ccc(-c2nc3ccccc3n2CC(=O)N=Nc2c(O)[nH]c3ccc(Br)cc23)cc1`, the growth in experiment [1] is 58.1%; in experiment [2], 45.4%; in experiment [3], 66.8%; in experiment [4], 89.3%; in experiment [5] it was 105%; in experiment [6] it was 76.7%. The growth in [7] was 67.4%; in experiment [8], 72.1%; in experiment [9] it was 74.4%; in experiment [10] it was 97.8%.
As for `Cc1nn(-c2ccccc2)c2nc(C)n(CC(=O)N/N=C/c3cccc([N+](=O)[O-])c3)c(=O)c12`, the growth is 96.2% in experiment [1]; 102% in [2]; 79.5% in [3]; 77% in experiment [4]; 98.3% in experiment [5]; 80.1% in experiment [6]. The growth in experiment [7] is 97.6%; in experiment [8], 81.3%; in experiment [9] it was 88.8%; in experiment [10], 106%.
`COc1ccc(CCC2NCCc3c(Br)c4c(c(OC)c32)OCO4)cc1` (stereo not given): the growth in [1] is 7.93% (active); in experiment [2] it was 2.11% (active); in [3], -4.42% (active); in experiment [4], 12.1%; in experiment [5] it was 7.13% (active); in [6], 26.5%. The growth in [7] is -17% (active); in experiment [8], -32.5% (active); in experiment [9], -27.5% (active); in experiment [10], 1.12% (active).
As to `CC1=C(C)C(=O)C(N2CCSCC2)=CC1=O`, the growth was 104% in experiment [1]; 103% in experiment [2]; 80.8% in experiment [3]; 87.2% in [4]; 96.9% in experiment [5]; 89.7% in experiment [6]. For the same compound, the growth in experiment [7] is 96.7%; in experiment [8] it was 93.3%; in experiment [9], 83.8%; in [10] it was 107%.
